Experimental findings from PubChem BioAssay (NCI) are described below.

Compounds without any hit were thinned out: in the full panel of roughly 79,000, 15% have a hit. Values without a mark were called inactive. The source made the active and inactive calls. Rule as the data show it: active = growth inhibition above about 70%; inactive = the rest.

Experiment [1] can be described thus: NCI Yeast Anticancer Drug Screen. Data for the rad50 strain (AID 155).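 Also: 0% = growth of vehicle-only cultures of the same strain.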 The following applies: S. cerevisiae rad50 strain growth inhibition, active compounds read high. The method in brief: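 Readout: growth inhibition relative to vehicle-treated cultures. Compound exposure was carried out in a genetically defined yeast strain deficient in DNA damage repair.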
The nature of experiment [2]: NCI Yeast Anticancer Drug Screen. Data for the mec2-1 strain (AID 157). The following applies: S. cerevisiae mec2-1 strain, active compounds read high. In a few lines:
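mec2-1 yeast strain, carrying an alteration in DNA damage repair or cell cycle control, was exposed to compounds; growth inhibition was measured relative to vehicle-treated controls.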

The nature of experiment [3]: NCI Yeast Anticancer Drug Screen. Data for the sgs1 mgt1 strain (AID 161).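 Also: 0% = growth of cultures given vehicle only.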 Particulars: S. cerevisiae sgs1 mgt1 strain, active compounds read high. The method in brief:
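Percent growth inhibition was derived by comparing compound-exposed mutant yeast with vehicle-exposed cultures. The strain carries alterations in DNA damage repair.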

The nature of experiment [4]: NCI Yeast Anticancer Drug Screen. Data for the cln2 rad14 strain (AID 165).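 Also: 0% = growth equal to vehicle treated cultures.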 The following applies: S. cerevisiae cln2 rad14 strain, active compounds read high. The method in brief:
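Yeast carrying cln2 and rad14 alterations (cell cycle control and DNA damage repair) were exposed to compounds. Growth inhibition was measured against vehicle-treated controls.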

Experiment [5] in a line: NCI Yeast Anticancer Drug Screen. Data for the bub3 strain (AID 167). The following applies: S. cerevisiae bub3 mutant strain, active compounds read high. The method in brief:
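Readout: yeast growth inhibition, expressed relative to vehicle-only wells. The test organism is a mutant strain from a panel with lesions in DNA repair or checkpoint genes.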

Experiment [6] can be described thus: NCI Yeast Anticancer Drug Screen. Data for the mlh1 rad18 strain (AID 175). Particulars: S. cerevisiae mlh1 rad18 strain growth inhibition, active compounds read high. The method in brief:
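Growth inhibition of the yeast strain was measured after compound exposure and expressed relative to vehicle-treated controls. The strain carries defined defects in DNA damage repair.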

Where [7] appears, read: at 5.0 µM (retest, dose inferred, filed as 0.5).
The mark [8] stands for this setting: at 50.0 µM (retest, dose inferred, filed as 5.0).

Regarding `O=C1c2ccccc2C(=O)c2c(OCCOCCO)cccc21`, the growth inhibition in experiment [1] (setting [7]) is 6%; in experiment [1] (setting [8]) it was 70% (active); in experiment [1] (at 50.0 µM), 86.2% (active); in experiment [2] (setting [7]) it was 3%; in experiment [2] (setting [8]), 18%; in experiment [2] (at 50.0 µM), 23.9%. Further, the growth inhibition in experiment [3] (setting [7]) was 2%; in experiment [3] (setting [8]) it was 31%; in experiment [3] (at 50.0 µM), 18%; in experiment [4] (setting [7]) it was -3%; in experiment [4] (setting [8]), 21%; in experiment [4] (at 50.0 µM), 24.6%. Moreover, the growth inhibition was -6% in experiment [5] (setting [7]); 17% in experiment [5] (setting [8]); 37.6% in experiment [5] (at 50.0 µM); 1% in experiment [6] (setting [7]); 65% in experiment [6] (setting [8]); 39.6% in experiment [6] (at 50.0 µM).

Consider `C=CS(=O)(=O)Cc1ccc(Cl)cc1`, for which the growth inhibition in experiment [1] (setting [7]) was -126%; in experiment [1] (setting [8]) it was 91% (active); in experiment [1] (at 50.0 µM) it was 98.6% (active); in experiment [2] (setting [7]), -31%; in experiment [2] (setting [8]), 91% (active); in experiment [2] (at 50.0 µM), 97.2% (active). In addition, the growth inhibition in experiment [3] (setting [7]) was -33%; in experiment [3] (setting [8]) it was 91% (active); in experiment [3] (at 50.0 µM), 94.2% (active); in experiment [4] (setting [7]) it was -42%; in experiment [4] (setting [8]), 84% (active); in experiment [4] (at 50.0 µM), 93.9% (active). Besides, the growth inhibition in experiment [5] (setting [7]) is -48%; in experiment [5] (setting [8]), 94% (active); in experiment [5] (at 50.0 µM) it was 97% (active); in experiment [6] (setting [7]), -108%; in experiment [6] (setting [8]) it was 95% (active); in experiment [6] (at 50.0 µM) it was 97.4% (active).

Take `CCCCCCCCCCCCNc1ccccn1`: the growth inhibition in experiment [1] (setting [7]) is -3%; in experiment [1] (setting [8]), 98% (active); in experiment [1] (at 50.0 µM), 18.4%; in experiment [2] (setting [7]), 25%; in experiment [2] (setting [8]), 99% (active); in experiment [2] (at 50.0 µM) it was 21.2%. Further, the growth inhibition is 42% in experiment [3] (setting [7]); 99% (active) in experiment [3] (setting [8]); 69.8% in experiment [3] (at 50.0 µM); 6% in experiment [4] (setting [7]); 99% (active) in experiment [4] (setting [8]); 56% in experiment [4] (at 50.0 µM). The growth inhibition in experiment [5] (setting [7]) is 29%; in experiment [5] (setting [8]), 99% (active); in experiment [5] (at 50.0 µM), 48%; in experiment [6] (setting [7]), 37%; in experiment [6] (setting [8]), 99% (active); in experiment [6] (at 50.0 µM), 80.8% (active).

For `Cc1cc(C)c(O)c(C(C)(C)C)c1`, the growth inhibition is -1% in experiment [1] (setting [7]); 3% in experiment [1] (setting [8]); 92.3% (active) in experiment [1] (at 50.0 µM); 1% in experiment [2] (setting [7]); 1% in experiment [2] (setting [8]); 59.7% in experiment [2] (at 50.0 µM). Also, the growth inhibition in experiment [3] (setting [7]) was 1%; in experiment [3] (setting [8]) it was 0%; in experiment [3] (at 50.0 µM) it was 74.7% (active); in experiment [4] (setting [7]), 2%; in experiment [4] (setting [8]) it was 8%; in experiment [4] (at 50.0 µM) it was 64.6%. Further, the growth inhibition was 3% in experiment [5] (setting [7]); -10% in experiment [5] (setting [8]); 66.8% in experiment [5] (at 50.0 µM); 2% in experiment [6] (setting [7]); 4% in experiment [6] (setting [8]); 89.7% (active) in experiment [6] (at 50.0 µM).

As to `OC(CCl)c1ccc2ccc3c(c2c1)Nc1ccccc1S3` (stereo not given), the growth inhibition in experiment [1] (setting [7]) is 0%; in experiment [1] (setting [8]), 80% (active); in experiment [1] (at 50.0 µM), 80.4% (active); in experiment [2] (setting [7]), -1%; in experiment [2] (setting [8]) it was 88% (active); in experiment [2] (at 50.0 µM) it was 97.2% (active). The growth inhibition is 2% in experiment [3] (setting [7]); 83% (active) in experiment [3] (setting [8]); 97.2% (active) in experiment [3] (at 50.0 µM); -1% in experiment [4] (setting [7]); 75% (active) in experiment [4] (setting [8]); 78.8% (active) in experiment [4] (at 50.0 µM). Besides, the growth inhibition in experiment [5] (setting [7]) is 4%; in experiment [5] (setting [8]) it was 87% (active); in experiment [5] (at 50.0 µM) it was 87.9% (active); in experiment [6] (setting [7]) it was -1%; in experiment [6] (setting [8]), 86% (active); in experiment [6] (at 50.0 µM) it was 96.5% (active).

As for `CC12CCC(=O)C=C1CCC1C2C(O)CC2(C)C(c3csc(N)n3)CCC12` (stereo not given), the growth inhibition was 58% in experiment [1] (setting [7]); 98% (active) in experiment [1] (setting [8]); 98.8% (active) in experiment [1] (at 50.0 µM); 17% in experiment [2] (setting [7]); 98% (active) in experiment [2] (setting [8]); 96.8% (active) in experiment [2] (at 50.0 µM). The growth inhibition in experiment [3] (setting [7]) was 49%; in experiment [3] (setting [8]), 97% (active); in experiment [3] (at 50.0 µM), 98% (active); in experiment [4] (setting [7]), 23%; in experiment [4] (setting [8]), 90% (active); in experiment [4] (at 50.0 µM), 94.5% (active). Also, the growth inhibition was 27% in experiment [5] (setting [7]); 97% (active) in experiment [5] (setting [8]); 96.8% (active) in experiment [5] (at 50.0 µM); 38% in experiment [6] (setting [7]); 96% (active) in experiment [6] (setting [8]); 96% (active) in experiment [6] (at 50.0 µM).

On to `CC(CCl)OC(=O)Nc1cccc(C(F)(F)F)c1` (stereo not given), for which the growth inhibition in experiment [1] (setting [7]) is 55%; in experiment [1] (setting [8]) it was 82% (active); in experiment [1] (at 50.0 µM), 73.1% (active); in experiment [2] (setting [7]) it was 40%; in experiment [2] (setting [8]), 50%; in experiment [2] (at 50.0 µM), 31.5%. In addition, the growth inhibition in experiment [3] (setting [7]) was 42%; in experiment [3] (setting [8]), 70% (active); in experiment [3] (at 50.0 µM), 83% (active); in experiment [4] (setting [7]) it was 41%; in experiment [4] (setting [8]), 51%; in experiment [4] (at 50.0 µM) it was 62%. The growth inhibition in experiment [5] (setting [7]) was 37%; in experiment [5] (setting [8]) it was 77% (active); in experiment [5] (at 50.0 µM) it was 74.8% (active); in experiment [6] (setting [7]), 55%; in experiment [6] (setting [8]), 87% (active); in experiment [6] (at 50.0 µM), 73% (active).

Turning to `O=C1C=CC(=O)N1CCc1ccccc1`, the growth inhibition in experiment [1] (setting [7]) was -33%; in experiment [1] (setting [8]), 97% (active); in experiment [1] (at 50.0 µM), 99.5% (active); in experiment [2] (setting [7]), -31%; in experiment [2] (setting [8]), 98% (active); in experiment [2] (at 50.0 µM), 99.5% (active). The growth inhibition is -34% in experiment [3] (setting [7]); 98% (active) in experiment [3] (setting [8]); 99.3% (active) in experiment [3] (at 50.0 µM); -10% in experiment [4] (setting [7]); 98% (active) in experiment [4] (setting [8]); 99.3% (active) in experiment [4] (at 50.0 µM). The growth inhibition was -45% in experiment [5] (setting [7]); 98% (active) in experiment [5] (setting [8]); 99.3% (active) in experiment [5] (at 50.0 µM); -90% in experiment [6] (setting [7]); 97% (active) in experiment [6] (setting [8]); 99.2% (active) in experiment [6] (at 50.0 µM).

As to `O=C(CCC1OCCO1)Nc1cc(NCc2ccccc2)ccc1OCc1ccccc1`, the growth inhibition is 1% in experiment [1] (setting [7]); 48% in experiment [1] (setting [8]); 71.2% (active) in experiment [1] (at 50.0 µM); 2% in experiment [2] (setting [7]); 69% in experiment [2] (setting [8]); 57% in experiment [2] (at 50.0 µM). The growth inhibition was -173% in experiment [3] (setting [7]); 73% (active) in experiment [3] (setting [8]); 89.4% (active) in experiment [3] (at 50.0 µM); 0% in experiment [4] (setting [7]); 16% in experiment [4] (setting [8]); 43.7% in experiment [4] (at 50.0 µM). Moreover, the growth inhibition was 0% in experiment [5] (setting [7]); 39% in experiment [5] (setting [8]); 65% in experiment [5] (at 50.0 µM); 16% in experiment [6] (setting [7]); 68% in experiment [6] (setting [8]); 70.2% (active) in experiment [6] (at 50.0 µM).

`Cc1ccc(S(=O)(=O)N2CCN(C)CC2)cc1`: the growth inhibition is -1% in experiment [1] (setting [7]); 12% in experiment [1] (setting [8]); 19.4% in experiment [1] (at 50.0 µM); -5% in experiment [2] (setting [7]); 26% in experiment [2] (setting [8]); 4.45% in experiment [2] (at 50.0 µM). The growth inhibition in experiment [3] (setting [7]) was 4%; in experiment [3] (setting [8]), 31%; in experiment [3] (at 50.0 µM), 5.5%; in experiment [4] (setting [7]) it was 1%; in experiment [4] (setting [8]), 16%; in experiment [4] (at 50.0 µM), -0.55%. Further, the growth inhibition is 1% in experiment [5] (setting [7]); 39% in experiment [5] (setting [8]); 40.5% in experiment [5] (at 50.0 µM); 13% in experiment [6] (setting [7]); 49% in experiment [6] (setting [8]); 11.6% in experiment [6] (at 50.0 µM).
